Shown are actives, neighbours in structure and some others; about 14% of the full set was active somewhere.
Lassa entry inh: blocks Lassa virus binding to or entry into cells | Lassa virus pseudotype entry inhibition, cell reporter | Potency, µM (titrated, usually from 37.9 µM), for the others: at the top dose activity change, negative = inhibition, usual class: inhibitors | 1.2% of 300,000 active; calls by dose curve; tested in HEK293 cells; further: potency means the concentration at half of the fitted maximal effect; nearly all actives have a fitted effect of over 50% in size
MARV entry inh: blocks Marburg virus binding to or entry into cells; Potency, µM (doses to about 37.8 µM), for the others: at the highest dose activity change, negative = inhibition, usual class: inhibitors; Marburg virus pseudotyped entry inhibition, cell reporter; 1.8% of 300,000 active; calls by dose curve; tested in HEK293 cells; further: potency means the concentration at half of the fitted maximal effect
Pf growth 48h: P. falciparum growth inhibition at 48 hours (one generation) | 5.9% of 310,000 active | P. falciparum luciferase growth in erythrocytes, 48 h | Potency, µM (titrated, usually from 28.7 µM), without a hit: at the highest dose activity change, negative = inhibition, most hits filed as inhibitors; further: potency means the concentration at half of the fitted maximal effect
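Read-out is firefly luciferase luminescence from an integrated reporter in P. falciparum, so falling signal marks reduced parasite growth. Infected erythrocytes were at 2% hematocrit and 0.1% parasitemia (final) in Albumax-supplemented RPMI 1640.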
Pf growth 96h: P. falciparum growth inhibition at 96 hour, primary screen for plastid delayed-death inhibitors. P. falciparum luciferase reporter growth, 96 h. Potency, µM (titrated, usually from 28.7 µM), for inactives: at the highest dose activity change, negative = inhibition, hits mostly inhibitors. 6.9% of 320,000 active. AID 504834; further: potency means the concentration at half of the fitted maximal effect
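Cell-based qHTS: luciferase-tagged P. falciparum in erythrocytes (2% hematocrit, 0.05% parasitemia final) incubated with compounds for 96 hours, 37 C, 5% CO2; luciferase detection reagent then added and luminescence measured.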
HCV inhibitor: blocks hepatitis C virus; Huh7.5.1 HCVcc-Cre infection, luciferase reporter, 44 h; Potency, µM (titrated, usually from 41.8 µM), for the others: at the highest dose activity change, negative = inhibition, hits mostly inhibitors; 3.4% of 340,000 active; further: potency means the concentration at half of the fitted maximal effect
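Antiviral activity was scored by luciferase reporter output from cells infected with HCVcc-Cre (~0.5 moi) in presence of compound, 44 h infection period, cells seeded 1,000/well 4 h prior.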
HCMV inh: human cytomegalovirus inhibition; HFF cells, HCMV-luciferase reporter, 72 h; stronger effect = lower value; activity change, negative = inhibition, % at 57.5 µM; 4.5% of 410,000 active; in the data active means activity change below about -60%; inconclusive means no clear call, values can overlap the other calls; inactive means above about -39%
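Inhibition of viral replication was scored as loss of reporter luminescence in HFFs infected with HCMV-luciferase (MOI 1 PFU/cell) for 72 h; compounds tested at 2 doses, normalized to buffer and Salinomycin controls.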
Numbers without * were called inactive; ? = inconclusive; . = no result shown; [ ] = another dose, or the depositor's remark. Unless noted, the call rests on the fitted dose curve; in most records, active means well fitted inhibition curve with a large enough effect; inconclusive means small, poorly fitted or top-dose-only effect, or another doubt; inactive means no such curve, though single readings can be large or run the other way. On the % scale 0 is the no-effect control and ±100 the full control effect.

SMILES	Lassa entry inh	MARV entry inh	Pf growth 48h	Pf growth 96h	HCV inhibitor	HCMV inh
CCOC(=O)N1CCN(c2ncnc3c2oc2nc(C(C)C)c4c(c23)CCC4)CC1	4%	4%	7%	-23%	-9%	-14
CCC(Cc1ccccc1)NC(=O)C1CCN(c2nn3c(=O)cc(C)nc3s2)CC1 (stereo not given)	.	.	-25%	10µM*	10%	-22
Clc1ccc(Br)c(-c2nc3ccccc3[nH]2)c1	.	.	.	.	.	71
COc1ccc(C2CC(c3cccc(Cl)c3)n3nc(N)nc3N2)cc1 (stereo not given)	.	.	10%	9.3µM*	-13%	-23
COc1ccc(/C=N\NC(=O)c2ccccc2Cl)cc1COc1c(F)c(F)c(F)c(F)c1F	?	?	5%	22%	2.2µM*	101
O=C(NNc1nc(-c2ccccc2)cs1)c1cccs1	?	?	?	?	?	-8
Cc1cccc(NS(=O)(=O)c2ccc3c(c2)CCN3C(=O)C2CC2)c1C	-3%[46.1 µM]	?	.	.	.	-34
C/C(=N\Nc1nc(C)cc(-c2ccccc2)n1)c1ccccc1	?	?	?	328%	16µM*	?
CC1Cc2ccccc2N1C(=O)c1cccnc1 (stereo not given)	2%	14%	-3%	.	5%	27
CCOc1cc(OCC)cc(C(=O)N2CCC[C@H]2C(=O)N2CCC[C@H]2C(=O)NCc2ccccn2)c1	.	.	.	.	.	-21
CCc1nc(SCC(=O)NC2CC2)c2c(C)c(C)sc2n1	7%	-6%[46.1 µM]	-5%	4.7µM*	-25%	-3
CCC1CCCCN1S(=O)(=O)c1ccc(C(=O)Nc2nnc(C3CC3)o2)cc1 (stereo not given)	-5%[46.1 µM]	?	13µM*	?	?	-16
C[C@H]1CN([C@@H](C)CO)C(=O)CCCn2cc(nn2)CO[C@@H]1CN(C)S(=O)(=O)c1ccc(F)cc1	.	.	.	.	.	-9
Cn1c(=O)c2c(nc(Oc3cccc(Br)c3)n2C)n(C)c1=O	.	.	34%	13%	23%	-10
CCCCc1c(O)nc2ccccn2c1=O	0%	4%	?	12µM*	-1%	-11
CCCCCC[n+]1ccccc1/C=C/c1ccc(N(C)C)cc1	.	.	.	.	.	-97*
CCCCC(=O)N/N=C/c1ccc(-c2ccc([N+](=O)[O-])cc2)o1	-10%	-31%[46.1 µM]	-24%	9.3µM*	?	?
CCOC(=O)CN1C(=O)/C(=C/c2cccc(Br)c2)Oc2ccccc21	.	.	?	18%	7%	-31
Cc1cccc(Cn2c(=O)n(CCc3ccccc3)c(=O)c3sc4ccccc4c32)c1	25%[46.1 µM]	-4%[46.1 µM]	.	.	.	-95*
O=C(Nc1ccc(Cl)c(Cl)c1)c1ccccc1	.	.	110%	102%	?	2
O=C(CCc1nc(-c2cccs2)no1)Nc1cccc([N+](=O)[O-])c1	8%[46.1 µM]	1%[46.1 µM]	.	.	.	-8
CCC(=NCC1CCCO1)c1c(O)n(Cc2ccccc2)c(=O)[nH]c1=O (stereo not given)	1.6µM*	13%	-20%	-19%	14%	19
CC1(CN2CCC(n3c(=O)[nH]c4ccccc43)CC2)OCc2ccccc2-n2cccc21 (stereo not given)	.	.	15µM*	13µM*	.	.
O=Nc1ccc(Cl)cn1	.	.	.	.	.	4
Cc1ccc(S(=O)(=O)Nc2ncnc3sc(C)c(C)c23)cc1	-8%	-8%	0%	-4%	-16%	0
SMILES	Lassa entry inh	MARV entry inh	Pf growth 48h	Pf growth 96h	HCV inhibitor	HCMV inh
COc1ccc(Br)c(Cn2c(C)c(C(=O)NCc3ccc4c(c3)OCCO4)sc2=O)c1	.	.	.	.	.	24
COc1ccccc1NC(=O)N1CCC(c2nc3ccccc3o2)CC1	.	.	12%	23µM*	13%	-15
COC(=O)C(c1cccc(OC)c1)(c1cn(C)c2ccccc12)C(Nc1ccccc1)c1ccccc1 (stereo not given)	.	.	.	.	.	-6
COc1ccc(NC(=O)C[C@H]2C(=O)N(c3ccccc3)C[C@@H]2Cc2ccccc2)cc1	-10%[46.1 µM]	.	.	.	.	37
O=C(c1cc([N+](=O)[O-])ccc1N1CCCC1)N1CCCC1	-16%	-6%[46.1 µM]	0%	?	-21%	4
COc1ccc2c(c1)OC[C@H]1[C@H]2N2C(=O)[C@H](C)NC(=O)[C@@]2(C)[C@H]1c1ccccc1	.	.	-6%	?	0%	-91*
O=C(Nc1sc2c(c1C(=O)O)CCC2)c1ccc(F)cc1	?	-17%[46.1 µM]	68%	21%	3%	31
COc1ccc(C(=O)Nc2cc(Cl)ccc2N2CCOCC2)cc1S(=O)(=O)N1CCOCC1	-2%	-30%	10µM*	?	?	-9
N#CCSc1nc(-c2ccccc2)cs1	15%	2%	37%	.	14%	-63*
c1ccc(-c2nc(NCc3cccnc3)c3oc4ccccc4c3n2)cc1	?	?	?	9.3µM*	?	-3
COc1ccccc1CNS(=O)(=O)c1ccc(N2CCCC2)cc1Br	.	.	.	.	11µM*	-38
COc1ccccc1CC(=O)N1CCN(c2cccc(C(F)(F)F)c2)CC1	?	?	?	.	?	-70*
Cc1ccccc1N=Nc1ccc(N=Nc2c(O)ccc3ccccc23)c(C)c1	.	.	-9%	-12%	.	.
Cc1noc(C)c1C(=O)Nc1ccc(N(C)C)cc1	.	.	2%	38%	11%	48
CC(C)Cn1cc(NC(=O)N2CCN(c3ccc(F)cc3)CC2)c2ccccc2c1=O	?	.	.	.	.	-11
CC1CCCN(C(=O)c2cc3ccc4cccnc4c3[nH]2)C1 (stereo not given)	-14%[46.1 µM]	.	.	.	.	-81*
COc1ccc2c(-c3ccccc3)cc(=O)[nH]c2c1	-19%	?	?	.	1%	83
CCOC(=O)c1c(CN2CCN(CCO)CC2)n(-c2ccccc2)c2cc(Br)c(O)cc12	?	?	2.1µM*	1.7µM*	?	-18
CCc1cc(/C(Cc2ccccn2)=N\O)c(O)cc1O	-3%	-2%	.	61%	22µM*	?
Fc1ccc(CN2CCN(c3ncccn3)CC2)cc1	9%	-16%	.	?	24%	-34
